± gives the standard deviation of the averaged measurements.
Assays:
[1] = system: DLD1; assay: cell viability (CellTiter-Glo) relative to plate median (fraction of plate median); higher = more viable cells; settings: 5 µM; treatment time 24 h; reporter: 7TFP
Outline: (§1)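 Colorectal cancer cell lines stably transduced with lentiviral TCF/Wnt firefly luciferase reporters (7TFP or TCF4/Wnt) were seeded in 384-well plates. 24 h later they received library compounds at a final 5 µM for 24 h. Parallel plates were read for firefly luciferase or CellTiterGlo luminescence on a Tecan F500 reader. Each well's signal was normalised to the plate median (webcellHTS2, additive, no log transformation), and the mean of two independent replicates is reported.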

[2] = system: HCT116; assay: as above; settings: 5 µM; treatment time 24 h; reporter: TCF4/Wnt
Outline: as §1

[3] = system: SW480; assay: as above; settings: 5 µM; treatment time 24 h; reporter: 7TFP
Outline: as §1

[4] = system: DLD1; assay: TCF/Wnt firefly luciferase reporter signal relative to plate median (fraction of plate median); higher = higher Wnt reporter signal; settings: 5 µM; treatment time 24 h; reporter: 7TFP
Outline: as §1

[5] = system: SW480; assay: as above; settings: 5 µM; treatment time 24 h; reporter: 7TFP
Outline: as §1

Compound	cell viability [1]	cell viability [2]	cell viability [3]	TCF/Wnt firefly luciferase reporter signal [4]	TCF/Wnt firefly luciferase reporter signal [5]
Nc1nc(/C(=C/CC(=O)O)C(=O)N[C@@H]2C(=O)N3C(C(=O)O)=CCS[C@H]23)cs1	0.988 ± 0.06	1.03 ± 0.021	0.985 ± 0.0042	1.13 ± 0.22	1.01 ± 0.052
Clc1ccc(COC(Cn2ccnc2)c2ccc(Cl)cc2Cl)cc1 (stereo not given)	0.944 ± 0.11	0.972 ± 0.0085	0.99 ± 0.029	0.936 ± 0.13	1.03 ± 0.074
CCN1CCCC1CNC(=O)c1cc(S(N)(=O)=O)ccc1OC (stereo not given)	0.985 ± 0.064	0.954 ± 0.023	1.02 ± 0.071	1.06 ± 0.22	0.959 ± 0.072
O=C(O)CN1C(=O)c2cccc3cccc(c23)C1=O	0.996 ± 0.034	0.967 ± 0.017	1.005 ± 0.0071	0.964 ± 0.12	1.09 ± 0.042
CCCN(CCC)C(=O)C(CCC(=O)O)NC(=O)c1ccccc1 (stereo not given)	0.921 ± 0.057	1.06 ± 0.035	0.904 ± 0.024	1.01 ± 0.024	1.06 ± 0.05
CCN(CC)CCOC(=O)C1(C2CCCCC2)CCCCC1	0.98 ± 0.0014	1.02 ± 0.14	1.045 ± 0.0071	0.9375 ± 0.0078	1.045 ± 0.0071
O=c1ccc2ccccc2o1	0.985 ± 0.11	1.01 ± 0.029	0.976 ± 0.014	1.09 ± 0.014	0.984 ± 0.018
O=C(O)c1cc(=O)c2cccc(O)c2[nH]1	0.932 ± 0.077	1.07 ± 0.1	0.946 ± 0.016	1.19 ± 0.014	1.15 ± 0.021
CC1(C)O[C@H]2CC(=O)OC[C@]23[C@H]2CC[C@@]4(C)[C@H](c5ccoc5)OC(=O)[C@H]5O[C@]54[C@]2(C)C(=O)C[C@@H]13	1.01 ± 0.045	1.07 ± 0.064	1.05 ± 0.05	0.944 ± 0.03	0.98 ± 0.099
O=C1CC[C@]23/C=C/C(=O)NCCCCNCCCNC(=O)/C=C/c4ccc(c2c4)O[C@@H]3C1	1.03 ± 0.014	1.06 ± 0.057	1.01 ± 0.024	1.01 ± 0.056	1.04 ± 0.042
NCc1ccc(S(N)(=O)=O)cc1	0.962 ± 0.023	1 ± 0.069	0.991 ± 0.042	1.03 ± 0.17	1.12 ± 0.078
CCCCCCNC(=O)n1cc(F)c(=O)[nH]c1=O	1.06 ± 0.042	0.925 ± 0.13	1.04 ± 0.014	0.971 ± 0.13	1.08 ± 0.078
OC(Cn1cncn1)(Cn1cncn1)c1ccc(F)cc1F	0.889 ± 0.033	0.883 ± 0.069	0.9295 ± 0.0064	1.09 ± 0.028	1.01 ± 0.054
C[C@]12C=CC(=O)C=C1CC[C@H]1[C@@H]3C[C@@H](O)[C@](O)(C(=O)CO)[C@@]3(C)C[C@H](O)[C@@]12F	0.999 ± 0.086	1.01 ± 0.047	0.982 ± 0.012	0.951 ± 0.069	0.89 ± 0.15
CCC(=O)OCC(=O)[C@@]1(OC(=O)CC)[C@H](C)CC2C3C([C@@H](O)C[C@@]21C)[C@@]1(C)C=CC(=O)C=C1C[C@H]3Cl (stereo not given in full)	1.01 ± 0.014	1.02 ± 0.014	0.975 ± 0.0057	0.9755 ± 0.0078	0.926 ± 0.049
COC(=O)C[C@H]1C2(C)CC34OC5(C)O[C@@]6([C@H](OC)C(OC(=O)C(C)C)[C@]7(C)C(/C(=C(/OC)C(C)C)C(=O)O[C@H]7c7ccoc7)[C@@]6(O5)[C@H](OC)[C@@]3(OC)C2OC(C)=O)[C@]14C (stereo not given in full)	1.025 ± 0.0071	0.916 ± 0.013	0.9595 ± 0.00071	0.883 ± 0.065	0.903 ± 0.016
C[C@@H]1CC(=O)c2c(ccc3c2C(=O)c2cccc(O)c2C3=O)C1 [Ochromycinone (Isoform A, compound ID 7490)]	1.06 ± 0.078	1.005 ± 0.0071	1.02 ± 0.072	1 ± 0.023	0.997 ± 0.32

Compound	cell viability [1]	cell viability [2]	cell viability [3]	TCF/Wnt firefly luciferase reporter signal [4]	TCF/Wnt firefly luciferase reporter signal [5]
O.O.O.O.O=C([O-])CC(O)(CC(=O)[O-])C(=O)[O-].[Li+].[Li+].[Li+]	0.955 ± 0.11	0.852 ± 0.086	0.966 ± 0.0028	0.844 ± 0.012	0.725 ± 0.14
CC(=O)OCC[N+](C)(C)C	0.987 ± 0.15	0.998 ± 0.059	0.982 ± 0.014	1.01 ± 0.023	0.992 ± 0.012
CCc1cc(C(N)=S)ccn1	0.964 ± 0.035	1.02 ± 0.028	0.987 ± 0.0071	1.07 ± 0.078	1.09 ± 0.028
COc1c(O)cc2c(c1O)[C@@H]1O[C@H](CO)[C@@H](O)[C@H](O)[C@H]1OC2=O	0.966 ± 0.049	0.912 ± 0.039	1.02 ± 0.04	0.981 ± 0.14	1.09 ± 0.092
OC1=Cc2c(O)cc(O)cc2OC1(O)c1ccc(O)c(O)c1 (stereo not given)	0.963 ± 0.053	1.07 ± 0.17	0.943 ± 0.044	0.923 ± 0.07	0.9795 ± 0.0021
O=c1cc(-c2ccccc2)oc2cc(O)c(O)cc12	1.04 ± 0.14	0.986 ± 0.063	1.03 ± 0.042	0.801 ± 0.064	1 ± 0.12
COc1cc2c(cc1OC)-c1c(oc3cc(O)cc(O)c3c1=O)CO2	0.988 ± 0.12	0.972 ± 0.096	0.972 ± 0.0042	1.22 ± 0.05	1.03 ± 0.035
CC[C@@H](CO)NCCN[C@@H](CC)CO	0.963 ± 0.12	1.03 ± 0.021	1.02 ± 0.059	1.2 ± 0.05	1.19 ± 0.035
C=C1C(=O)O[C@H]2C[C@@H]1C(OC(C)=O)C/C(C)=C/CC/C(C)=C/CC[C@@]2(C)O (stereo not given in full)	0.888 ± 0.067	0.999 ± 0.058	1.06 ± 0.014	0.885 ± 0.13	0.892 ± 0.0092
CC(C)=CC1C(CO)C1(C)C (stereo not given)	0.996 ± 0.049	0.948 ± 0.061	1.02 ± 0.014	0.984 ± 0.052	0.97 ± 0.18
CC[C@H]1OC(=O)C[C@@H](O)[C@H](C)[C@@H](O[C@@H]2O[C@H](C)[C@@H](O[C@H]3C[C@@](C)(O)[C@@H](O)[C@H](C)O3)[C@H](N(C)C)[C@H]2O)[C@@H](CC=O)C[C@@H](C)C(=O)/C=C/C(C)=C/[C@@H]1CO[C@@H]1O[C@H](C)[C@@H](O)[C@@H](OC)[C@H]1OC	0.947 ± 0.046	1.08 ± 0.021	1.07 ± 0.021	1.1 ± 0.099	1.035 ± 0.0071
CCOC(=O)c1c(C)c(Cl)c(O)c(Cl)c1O	0.991 ± 0.042	0.987 ± 0.013	0.9025 ± 0.0078	0.966 ± 0.013	0.994 ± 0.052
CCOC(=O)Nc1nc2ccccc2[nH]1	1.03 ± 0.028	0.887 ± 0.016	1.06 ± 0.035	0.971 ± 0.056	0.959 ± 0.0057
CN1[C@@H]2CC[C@H]1C[C@@H](OC(c1ccccc1)c1ccccc1)C2	1.03 ± 0.014	1.12 ± 0.014	1.05 ± 0.05	0.929 ± 0.16	0.982 ± 0.12
CN1C(=O)CC[C@H]1c1cccnc1	1.03 ± 0.035	1.1 ± 0.078	1.07 ± 0.014	1.06 ± 0.057	0.94 ± 0.073
Cn1nnnc1SCC1=C(C(=O)O)N2C(=O)[C@@H](NC(=O)[C@H](O)c3ccccc3)[C@H]2SC1	1.05 ± 0.064	0.949 ± 0.03	1.01 ± 0.037	0.878 ± 0.03	0.989 ± 0.072
